SMILES strings stand for the structures. The campaign covered roughly 1,100 compounds. About 390 (35%) were called active. Inconclusive results (about 30%) are left out. The list shows a part of the results. Values without a mark were called inactive. Calls come from the whole dose curve; as a rule, active = well fitted inhibition curve with a large enough effect; inconclusive = small, poorly fitted or top-dose-only effect; inactive = flat fitted curve, though single readings scatter.
% is set by controls: 0 for no effect and ±100 for the full control effect; potency is the fitted concentration of half-maximal effect.

This assay deals with Luciferin 4-monooxygenase (Photinus pyralis) (UniProt P08659). In words: qHTS of Nrf2 Activators: Hit Validation in Secondary FLuc Assay. Note: nearly all actives have a fitted effect of over 65% in size. The note with it: firefly luciferase inhibition counter-screen, luminescence; series mostly up to 57.5 µM; activity, negative = inhibition: at the top concentration. The procedure, abridged: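 Purified firefly luciferase is tested for inhibition by compounds in the presence of its substrates, ATP and D-luciferin, each at Km. Inhibition marks likely false positives arising from reporter-enzyme stabilization.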
On the technique in general: Quantitative high-throughput screening tests each substance at several concentrations.
For `FC(F)(F)c1cc(-c2cccs2)nc(-n2cc(Br)cn2)n1`, the “activity, negative = inhibition” value was -19.9%.
Consider `CN(N=Cc1ccccc1O)c1ccc2ccccc2n1`, for which the Potency is 0.849 µM (active).
For `Cc1sc2ncnc(Sc3nnnn3-c3ccccc3)c2c1C`, the “activity, negative = inhibition” value is -19.4%.
Take `CC(=O)c1nn(-c2ccccc2)cc1C(=O)c1cccc(Br)c1`: the “activity, negative = inhibition” value is -11%.
On to `COC(=O)C1=C(C)N(c2ccc(Br)cc2)C(=O)/C1=C\c1ccco1`, for which the “activity, negative = inhibition” value was -25.3%.
As to `CS(=O)(=O)c1nc(S(=O)(=O)c2ccc(Cl)cc2)c(N2CCN(CCO)CC2)s1`, the “activity, negative = inhibition” value is -0.882%.
As for `N#C/C(=C\c1c(Oc2ccc(Cl)cc2)nc2ccccn2c1=O)C(=O)NC1CCS(=O)(=O)C1` (centres undefined), the “activity, negative = inhibition” value is -26.8%.
Take `CCN=c1scc(C)n1/N=C/c1ccsc1`: the Potency is 6.75 µM (active).
On to `CN(C)CCNC(=O)c1cccc2ccc(-c3ccc(-c4ccccc4)cc3)nc12`, for which the “activity, negative = inhibition” value is -22.3%.
For the compound `Cc1ccc2[nH]c(=O)c3cc(C(=O)N(C)Cc4ccco4)sc3c2c1`, the Potency is 12 µM (active).
For the compound `Cn1c(CC2C(=O)Nc3ccc(Br)cc32)nc2ccccc2c1=O` (centres undefined), the “activity, negative = inhibition” value was -7.26%.
`Cc1cc(Br)ccc1NC(=O)CNC(=O)Cn1ncc(Cl)c(Cl)c1=O`: the “activity, negative = inhibition” value was -3.69%.
Consider `Nc1nccc(/C=C/c2c(F)cccc2Cl)n1`, for which the Potency is 9.53 µM (active).
The same measure, in the same setting: then `O=C(Nc1cccc([N+](=O)[O-])c1)c1[nH]ncc1Cl`, with 9.53 µM (active); and `CCn1c(=NC(=O)c2ccco2)sc2cccc(F)c21`, with 6.01 µM (active).
On to `Clc1ccccc1NN=Cc1ccccn1`, for which the Potency is 2.13 µM (active).
Take `O=C1S/C(=C\C=C\c2ccco2)C(=O)N1c1ccccc1`: the Potency was 6.75 µM (active).
Still for that read-out and setting: for `COC(=O)c1ccc2nc(-c3ccco3)c(Cc3ccccc3)n2c1` the value was 3.38 µM (active).
For the compound `O=C(N/N=C/c1ccsc1)c1ccc2ccccc2n1`, the Potency was 10.7 µM (active).
On to `Fc1cccc(Cc2c(-c3ccco3)nc3ccc(Br)cn23)c1`, for which the Potency was 5.36 µM (active).
Take `COc1ccc(NC(=O)CSc2ccc(-c3ccco3)nn2)c(OC)c1`: the Potency is 3.38 µM (active).
For the compound `COc1cccc(NC(=O)c2nn(C)cc2Br)c1`, the Potency was 12 µM (active).
Regarding `O=[N+]([O-])c1ccc(/C=N/N=C/c2ccc([N+](=O)[O-])o2)o1`, the “activity, negative = inhibition” value is 3.61%.
For the compound `CCOc1cc2ccccc2cc1C(=O)Nc1ccccn1`, the Potency is 5.36 µM (active).
With `CC(=O)COc1ccc2c(c1C)O/C(=C\c1ccco1)C2=O`, the Potency is 0.601 µM (active).
For the compound `Cc1cccc(C)c1NC(=S)NC(=O)c1cccc(Cl)c1`, the “activity, negative = inhibition” value was -4.09%.
Turning to `COC(=O)CSc1nc2ccccn2c(=O)c1C=O`, the “activity, negative = inhibition” value is 6.66%.
In the case of `COc1cccc(NC(=O)c2cc(Cl)nnc2Cl)c1`, the Potency result is “inactive”.
For the compound `O=C(NCCc1c[nH]c2ccccc12)c1ccc([N+](=O)[O-])o1`, the “activity, negative = inhibition” value was -26.1%.
For the compound `O=[N+]([O-])c1ccc(/C=N/Nc2ccc3ccccc3c2)o1`, the Potency was 1.69 µM (active).
For `Cc1ccc(C(=O)OCc2c(C)noc2C)cc1NC(=O)c1ccco1`, the “activity, negative = inhibition” value is 1.47%.
For the compound `S=c1[nH]nc(COc2ccccc2)n1/N=C/C(Cl)=C/c1ccccc1`, the Potency was 19 µM (active).
As for `O=C1C(=Cc2cccc(F)c2)Cc2ccccc21`, the Potency was 1.51 µM (active).
For the compound `Cc1sc(NC(=S)NC(=O)c2ccccc2)c(C#N)c1C`, the Potency is 12 µM (active).
In the case of `O=c1oc(CCCO)cc2ccc(C#Cc3ccsc3)cc12`, the Potency is 2.39 µM (active).
As for `Cc1ccc(C)c(NC(=O)COC(=O)c2cc(=O)c3ccccc3o2)c1`, the “activity, negative = inhibition” value is -12%.
Still for that read-out and setting: then `O=C(CSc1nccc(-c2cccs2)n1)Nc1cccc(Cl)c1Cl`, with -6.99%.
As to `O=[N+]([O-])c1ccc(/C=C/c2ccc3cccc([N+](=O)[O-])c3n2)cc1`, the “activity, negative = inhibition” value is -23.3%.
Consider `FC(F)(F)c1cc(-c2ccco2)nc(NCc2ccco2)n1`, for which the “activity, negative = inhibition” value was -29.3%.
For `O=C(/C=C/c1ccc2c(c1)OCO2)c1ccc(O)cc1O`, the Potency is 1.9 µM (active).
Regarding `CC1(C)C2C/C(=N\O)C(C)(/[N+]([O-])=C/c3cccc([N+](=O)[O-])c3)CC21` (centres undefined), the “activity, negative = inhibition” value was 2.48%.
The same measure, in the same setting: then `O=C(c1ccco1)c1cn(CC(=O)N2CCCc3ccccc32)c2ccccc12`, with -29.5%.
Turning to `Clc1cc(Cl)cc(Nc2ncnc(-n3cccc3)n2)c1`, the “activity, negative = inhibition” value is -29%.
`COC(=O)c1ccc2nc(-c3ccco3)c(Cc3cccc(Cl)c3)n2c1`: the Potency was 12 µM (active).
For `FC(F)(F)c1cc(-c2ccco2)nc(-n2nnc3ccccc32)n1`, the “activity, negative = inhibition” value is -18.6%.
Take `C/C(=N\NC(=O)c1cccc(Br)c1)c1ccccn1`: the Potency was 8.49 µM (active).
Turning to `Nc1ccc(S(=O)(=O)Nc2nccc(/C=C/c3cccc(Br)c3)n2)cc1`, the “activity, negative = inhibition” value is -23.3%.
For `Cn1nc(C(=O)Nc2c(-c3ccccc3)nc3sccn23)c2ccccc2c1=O`, the “activity, negative = inhibition” value is -28.2%.
On to `COc1ccc(OC)c2sc(NC(=O)CCS(=O)(=O)c3ccccc3)nc12`, for which the “activity, negative = inhibition” value was -25.5%.
For the compound `Fc1cccc(Cc2c(-c3ccco3)nc3c4ccccc4ccn23)c1`, the Potency is 0.379 µM (active).
As to `O=C(/C=C/c1ccccc1)Nc1ncn[nH]1`, the Potency is 10.7 µM (active).
With `C=CCc1cccc(C=Nc2cc(Br)ccc2O)c1O`, the “activity, negative = inhibition” value is -4.76%.
Turning to `Cc1ccc(S(=O)(=O)c2nc(S(C)(=O)=O)sc2N2CCC(O)CC2)cc1`, the “activity, negative = inhibition” value is -0.609%.
For `O=C(O)c1ccc(/C=C2\COc3ccccc3C2=O)cc1`, the Potency was 9.53 µM (active).
